Compound activity as filed in PubChem.
Hits are enriched below; roughly 6.5% of the tested compounds scored in any of these assays.
HCMV inh – inhibitors of human cytomegalovirus; HFF cells, HCMV-luciferase reporter, 72 h; active compounds read low; activity change, negative = inhibition, % at 57.5 µM; 410,000 compounds, 4.5% hits; AID 1259415; in the data active = activity change below about -60%; inconclusive = no clear call, values can overlap the other calls; inactive = above about -39%
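Cell-based, HFFs, 1000 cells/well, 16 h 37C; cpds in DMSO + HCMV-luc, MOI 1 PFU/cell; 72 h 37C; OneGlo luminescence after 5 min RT; norm. to buffer vs Salinomycin 10uM.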
Lassa entry inh – inhibitors of Lassa virus binding or cell entry | Lassa virus pseudotype entry inhibition, cell reporter | Potency, µM (doses to about 37.9 µM), without a hit: at the highest dose activity change, negative = inhibition, hits mostly inhibitors | 300,000 compounds, 1.2% hits | AID 540256; calls by dose curve; tested in HEK293 cells; also: potency is read from the fitted curve at half-maximal effect; nearly all actives have a fitted effect of over 50% in size
Vaccinia Venus – inhibitors of vaccinia virus (Venus reporter) | Vaccinia virus Venus reporter expression, fluorescence | Potency, µM (doses to about 36.5 µM), for the others: top-dose activity change, negative = inhibition, most hits filed as inhibitors | 330,000 compounds, 0.46% hits | AID 720580; calls by dose curve; tested in A549 cells; also: potency is read from the fitted curve at half-maximal effect; nearly all actives have a fitted effect of over 30% in size
FMDV antiviral – blocks foot and mouth disease virus; FMDV antiviral cell-based qHTS; 410,000 compounds, 1.2% hits; Potency, µM (doses to about 57.9 µM), without a hit: at the top dose activity change, negative = inhibition, most hits filed as inhibitors; AID 1159524; calls by dose curve; tested in HEK293T cells; also: read-out not given here; potency is read from the fitted curve at half-maximal effect; nearly all actives have a fitted effect of over 45% in size
Marburg entry inh – Marburg virus entry inhibition. Marburg virus pseudotyped entry inhibition, cell reporter. Potency, µM (highest dose often 37.8 µM), for inactives: at the top dose activity change, negative = inhibition, actives largely listed as inhibitors. 300,000 compounds, 1.8% hits; calls by dose curve; tested in HEK293 cells; also: potency is read from the fitted curve at half-maximal effect
Vaccinia mCherry – inhibitors of vaccinia virus infection (mCherry reporter signal); AID 720579; Vaccinia virus mCherry reporter infection, fluorescence; Potency, µM (titrated, usually from 36.5 µM), without a hit: at the highest dose activity change, negative = inhibition, most hits filed as inhibitors; 310,000 compounds, 0.63% hits; calls by dose curve; tested in A549 cells; also: potency is read from the fitted curve at half-maximal effect; nearly all actives have a fitted effect of over 35% in size
The depositor's hits bear a star; ! = a repeat was not active; [ ] = dose if it differs, or a comment. % is scaled to controls: 0 for no effect and ±100 for the full control effect.

Results for O=C(/C=C/c1ccc([N+](=O)[O-])s1)N1CCCC1 ?
HCMV inh: -31.4; Vaccinia Venus: 12.6µM*; FMDV antiviral: -7.2%; Vaccinia mCherry: inconclusive

Results for COc1ccc(Cl)cc1NC(=O)CCS(=O)(=O)c1nc(-c2cccs2)cc(C(F)(F)F)n1 ?
HCMV inh: -93.8*; Lassa entry inh: inconclusive; Vaccinia Venus: -19.3%; FMDV antiviral: 31.6µM*; Marburg entry inh: 17.6%[46.1 µM]; Vaccinia mCherry: -22.2%

How did CCCc1nnc(NC(=O)c2nc(S(=O)(=O)Cc3cccc(C)c3)ncc2Cl)s1 do in these assays?
HCMV inh: -100.9*; FMDV antiviral: 28.2µM*

Results for Cc1ccc(NC(=O)CSc2nc3ccccc3c(=O)n2CCCC(=O)N2CCCC2)cc1 ?
HCMV inh: -28.6; Lassa entry inh: inconclusive; FMDV antiviral: -16.5%; Marburg entry inh: 8.2µM*

How did CCN(Cc1ccccc1)S(=O)(=O)c1ccc(C(=O)N(CCCN(C)C)c2nc3cc4c(cc3s2)OCO4)cc1 do in these assays?
HCMV inh: -64.9*; Lassa entry inh: inconclusive; Vaccinia Venus: inconclusive; FMDV antiviral: -4.8%; Marburg entry inh: inconclusive; Vaccinia mCherry: -17.8%

What do the screens show for `CCOC(=O)c1cc(-c2ccccc2)n(-c2cccc(C(=O)Nc3cccc(C)c3)c2)c1C`?
HCMV inh: 12.4; Lassa entry inh: 5.8%[46.1 µM]; Vaccinia Venus: -11.3%; FMDV antiviral: -13.4%; Vaccinia mCherry: -24.1%

Results for COc1ccc(NC(=O)c2ccco2)cc1NC(=O)c1cccc(OC(C)C)c1 ?
HCMV inh: -35.4; Lassa entry inh: 10.3µM*; FMDV antiviral: -8.3%; Marburg entry inh: inconclusive

How did COc1ccc2c(CC(=O)Nc3ccc(OC)c(S(=O)(=O)N4CCOCC4)c3)coc2c1 do in these assays?
HCMV inh: -18.9; Lassa entry inh: -1.4%; Vaccinia Venus: -12.2%; FMDV antiviral: 24.9%; Marburg entry inh: 2.3%; Vaccinia mCherry: inactive

How did CCN(CC)Cc1cc(Nc2c3ccccc3nc3c4ccccc4n(C)c23)cc(CN(CC)CC)c1O do in these assays?
HCMV inh: -25.4; Lassa entry inh: 11.2µM*; Vaccinia Venus: 11.2µM*; FMDV antiviral: -18.1%; Marburg entry inh: inconclusive; Vaccinia mCherry: -20.6%

Results for CC(=O)c1cccc(NC(=O)c2sc(-n3nc(C)c(Cc4ccc5c(c4)OCO5)c3C)nc2C)c1 ?
HCMV inh: 14.6; Lassa entry inh: -18.3%[46.1 µM]; Vaccinia Venus: inconclusive; FMDV antiviral: inconclusive; Marburg entry inh: inconclusive; Vaccinia mCherry: -18.8%

Results for Cc1cnc(NC(=O)c2sc3ccccc3c2Cl)s1 ?
HCMV inh: -13.8; Lassa entry inh: inconclusive; Vaccinia Venus: -7.0%; FMDV antiviral: -54.0%; Marburg entry inh: inconclusive; Vaccinia mCherry: inactive

Results for CCCn1c(SCC(=O)Nc2ccc(C(=O)Nc3ccccc3OC)cc2)n[nH]c1=O ?
HCMV inh: -15.3; Lassa entry inh: -7.6%; Vaccinia Venus: -14.6%; FMDV antiviral: 31.6µM*; Marburg entry inh: 7.2%[46.1 µM]; Vaccinia mCherry: -8.8%

How did CCc1nc2c(OCc3ccc(F)cc3)cccn2c1N(C)C(=O)c1ccco1 do in these assays?
HCMV inh: 15.7; Vaccinia Venus: -7.0%; FMDV antiviral: -21.0%; Vaccinia mCherry: 31.2%

What do the screens show for `O=C(/C=C/c1ccco1)Nc1nc(-c2ccc(F)c(F)c2)cs1`?
FMDV antiviral: 35.5µM*

What do the screens show for `S=C(Nc1cccc(Cl)c1)N1CCN(c2ccccn2)CC1`?
HCMV inh: -34.0; FMDV antiviral: -9.7%

What do the screens show for `Cc1c(C(=N)C(C#N)C#N)c(=N)oc2c1ccc1ccccc12`?
HCMV inh: -74.8*; Vaccinia Venus: inconclusive; FMDV antiviral: -4.1%; Vaccinia mCherry: -16.6%

What do the screens show for `CCCCn1c(SCC(=O)N2CCN(c3ccccc3)CC2)nc2ccsc2c1=O`?
Lassa entry inh: 25.9%[14.3 µM]; Vaccinia Venus: -23.8%; FMDV antiviral: inconclusive; Marburg entry inh: inconclusive; Vaccinia mCherry: -22.5%

Results for COc1ccc(Oc2ccc3c(-c4ccccc4F)noc3n2)c(F)c1 ?
HCMV inh: 0.4

What do the screens show for `N/C(Cc1ccc(Cl)cc1)=N\OC(=O)c1cccc2ccccc12`?
HCMV inh: -18.8; Lassa entry inh: 11.6µM*; Vaccinia Venus: -13.3%; FMDV antiviral: inconclusive; Marburg entry inh: inconclusive; Vaccinia mCherry: -16.2%

Results for COc1ccc2oc(-c3ccc(C)c(NC(=O)COc4cc(C)cc(C)c4)c3)nc2c1 ?
HCMV inh: 66.8; Lassa entry inh: -2.3%[46.1 µM]; Vaccinia Venus: -4.1%; FMDV antiviral: 12.4%; Marburg entry inh: -14.1%[46.1 µM]; Vaccinia mCherry: -10.6%

How did Cc1cc(C)c2c(=O)c3c(oc2c1)C(=O)N(Cc1ccc(F)cc1)C3c1cccc(O)c1 (configuration not stated) do in these assays?
HCMV inh: -65.6*; Lassa entry inh: -36.8%[46.1 µM]; Vaccinia Venus: inconclusive; FMDV antiviral: -10.9%; Marburg entry inh: inconclusive; Vaccinia mCherry: -28.3%

Results for CCCCNc1c(-c2ccc(OC)c(SC3CCCCC3)c2)nc2ccc(C)cn12 ?
HCMV inh: -100.7*!; Vaccinia Venus: 11.2µM*; FMDV antiviral: 22.4µM*; Vaccinia mCherry: 10µM*

How did CC(=O)c1ccc(NC(=O)C(C)OC(=O)/C=C/c2ccco2)cc1 (configuration not stated) do in these assays?
HCMV inh: 19.7; Lassa entry inh: inconclusive; Vaccinia Venus: -24.9%; FMDV antiviral: -10.2%; Marburg entry inh: 11.2µM*; Vaccinia mCherry: -23.8%

Results for Cc1cc2cc(C)c3nnc(SCC(=O)N4CCN(C(=O)c5ccco5)CC4)n3c2cc1C ?
HCMV inh: -73.2*; Lassa entry inh: -14.9%; Vaccinia Venus: -26.9%; Marburg entry inh: -6.8%; Vaccinia mCherry: -13.2%

What do the screens show for `CSc1cccc(NC(=O)c2ccc3c(c2)c(C)c(C)n3Cc2ccc(F)cc2)c1`?
HCMV inh: inconclusive; Lassa entry inh: -15.2%[46.1 µM]; Vaccinia Venus: -8.0%; FMDV antiviral: -9.8%; Vaccinia mCherry: -3.6%

Results for CCOc1ccc(C(=O)Nc2cc(-c3cn4cccnc4n3)ccc2C)cc1OCC ?
HCMV inh: inconclusive; Lassa entry inh: 14.4%[46.1 µM]; Vaccinia Venus: -2.6%; FMDV antiviral: -5.5%; Vaccinia mCherry: -13.7%

How did Cc1cccc(-n2ncc(C(=O)NCc3ccccn3)c2C2CCN(C(=O)OC(C)(C)C)CC2)c1 do in these assays?
HCMV inh: -39.9; Lassa entry inh: -23.2%[46.1 µM]; Vaccinia Venus: -10.4%; FMDV antiviral: 2.4%; Vaccinia mCherry: -9.3%

What do the screens show for `CCOc1cc2[nH]c(=O)n(CCCC(=O)N3CCN(c4ccc(OC)cc4)CC3)c(=O)c2cc1OCC`?
HCMV inh: -0.9; Lassa entry inh: -3.3%[46.1 µM]; Vaccinia Venus: -13.8%; FMDV antiviral: inconclusive; Vaccinia mCherry: -12.1%

How did Cn1c(=O)n(CC(=O)OCc2ccccc2)c(=O)c2c1nc1n2CCCN1C1CCCCC1 do in these assays?
HCMV inh: -33.5; Lassa entry inh: inconclusive; Vaccinia Venus: -17.5%; FMDV antiviral: 28.2µM*; Marburg entry inh: inconclusive

What do the screens show for `CCCNC(=O)c1cn(CC)c2cc(N3CCN(C(=O)c4ccco4)CC3)c(F)cc2c1=O`?
HCMV inh: -36.1; FMDV antiviral: 0.0%
